Cruzain noTriton: inhibitors of Trypanosoma cruzi cruzain without detergent; 200,000 tested, 2.3% active; P25779; purified cruzain, Z-FR-AMC fluorescence, no detergent; AID 1476; Potency, µM, without a hit: max response, negative = inhibition, hits mostly inhibitors;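 further: plate controls were enzyme without inhibitor for no effect and buffer without enzyme for full effect; nearly all actives have a fitted effect of over 40% in size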
Target sequence (P25779 123-467 limits assumed): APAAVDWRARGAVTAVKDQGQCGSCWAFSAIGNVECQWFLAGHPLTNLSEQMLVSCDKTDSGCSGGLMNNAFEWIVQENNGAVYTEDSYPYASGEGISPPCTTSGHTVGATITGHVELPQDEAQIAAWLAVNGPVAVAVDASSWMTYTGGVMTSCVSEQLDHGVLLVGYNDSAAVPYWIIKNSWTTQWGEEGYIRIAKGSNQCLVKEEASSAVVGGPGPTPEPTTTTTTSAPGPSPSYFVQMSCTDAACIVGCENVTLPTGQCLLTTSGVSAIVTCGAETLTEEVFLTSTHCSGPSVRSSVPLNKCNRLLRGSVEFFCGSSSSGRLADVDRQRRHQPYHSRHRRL
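Detergent-free condition (0.00005% Triton X-100) in acetate buffer pH 5.5 with DTT. 1.5 nM enzyme and compound were pre-mixed 15 min, then 2 uM Z-FR-AMC substrate added; reaction progress from fluorescence change between first and third reads (60 s).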
Cruzain inh Det: cruzain (T. cruzi) inhibition with detergent | purified cruzain, Z-FR-AMC fluorescence, 0.01% Triton | Potency, µM, for the others: max response, negative = inhibition, hits mostly inhibitors | 200,000 tested, 0.43% active;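 further: plate controls were neutral wells for no effect and buffer without enzyme for full effect; nearly all actives have a fitted effect of over 40% in size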
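In this qHTS format, compounds are incubated with 1.5 nM cruzain for 15 min at room temperature before 2 uM Z-FR-AMC is added. Release of AMC is followed at 360/450 nm, and progress is taken as the 60 s fluorescence difference.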
* marks the source's active call; other numbers are inactive results; ? = inconclusive. The list is not random: actives were taken first. Their share in the collection is about 2.4%. The call rests on the fitted dose curve; in most records, active means well fitted curve in the direction sought with a large enough effect; inconclusive means small, poorly fitted or top-dose-only effect, or another doubt; inactive means no such curve, though single readings can be large; an effect the other way counts as inactive or inconclusive. Potency means the concentration at half of the fitted maximal effect.

SMILES	Cruzain noTriton	Cruzain inh Det
COc1ccc(NC(=O)C2=C(C)Nc3c(C(=O)Nc4ccc(C)cc4)cnn3C2c2cccc(Cl)c2)cc1 (stereo not drawn)	15.8µM*	-4.2%
CSCC[C@H](NC(=O)c1cc([N+](=O)[O-])ccc1Cl)c1nc2ccccc2[nH]1	-6.9%	22.4µM*
O=[N+]([O-])c1ccc(Nc2nc3ccccc3s2)cc1	3.98µM*	3.55µM*
Cc1cc(C(F)(F)F)nn1CC(=O)NNC(=S)Nc1cccc(Cl)c1	-3.5%	3.5%
COc1ccccc1[C@@H]1C(c2ccccc2)=NN(c2ccccc2)[C@H]1C(=O)N1CCOC1=O	?	-4.7%
CCOC(=O)c1sc(NC(=O)C(C)Oc2ccc(OC)cc2)c(C(=O)OCC)c1C (stereo not drawn)	6.8%	0.9%
CC(=O)c1cccc(NC(=O)C2CCN(S(=O)(=O)c3ccc(F)cc3)CC2)c1	-11.0%	1.7%
Cc1ccc(NC(=O)NC(=O)COc2ccc(Cl)cc2Cl)c(C)c1	12.6µM*	0.2%
O=c1[nH]c(SCc2ccccc2Cl)nc2c1cnn2-c1ccccc1	15.8µM*	-3.0%
N[C@H](CCC(=O)N[C@H](CSN=O)C(=O)NCC(=O)O)C(=O)O	3.7%	2.6%
CCOC(=O)c1nn(-c2ccc(OC)cc2)c(=O)c2c(N)scc12	5.8%	-13.5%
CCCCCC(=O)Nc1nc(C)c(-c2csc(Nc3cc(Cl)ccc3C)n2)s1	10µM*	-2.8%
COc1ccc(/C=C(\C#N)C(=O)OCC(=O)Nc2c(C)cccc2C)cc1	?	-0.6%
CCNC(=S)N/N=C/c1ccc(OCCOc2ccccc2C)cc1	15.8µM*	1.6%
COc1cc2c(cc1NC(=O)CN1CCN(S(=O)(=O)c3ccc(C)cc3)CC1)oc1ccccc12	7.94µM*	0.3%
CCC[C@@H]1O[C@@H]2C[C@@H]3[C@H]4CCC5=CC(=O)C=C[C@@]5(C)[C@H]4[C@H](O)C[C@@]3(C)[C@@]2(C(=O)CO)O1	-11.7%	-3.3%
Cc1ccc(C)c(N2CCN(C(=O)c3ccc(-c4nc(COc5ccccc5)c(C)o4)cc3)CC2)c1	4.5%	6.2%
Nc1nc(Nc2cccc(F)c2)nc2ccccc12	15.8µM*	?
COc1ccc(Cn2c(O)c(C=Nc3ccc(OC)cc3)c3ccccc3c2=O)cc1	12.6µM*	-2.9%
O=C(NC(=S)Nc1ccc(N2CCOCC2)c(Cl)c1)c1sc2ccccc2c1Cl	?	-4.6%
O=C(O)c1ccccc1C(=O)Nc1cc2c(cc1Br)-c1ccccc1C2=O	-8.8%	-0.9%
Cc1ccc(NC(=O)/C(C#N)=C\c2ccc(Cl)cc2Cl)cc1C	-12.4%	-3.6%
O=S(=O)(Nc1ccc2c(c1)nc1n2CCN(Cc2ccccc2)C1)c1ccc(Cl)cc1	25.1µM*	-3.4%
COc1cccc(N2CCN(S(=O)(=O)c3ccc(-c4ccno4)cc3OC)CC2)c1	9.2%	0.7%
Cc1cc(/C=C2\Cc3ccccc3C2=O)c(C)n1-c1ccccc1	15.8µM*	-7.7%
SMILES	Cruzain noTriton	Cruzain inh Det
CC(=O)Nc1cccc(NC(=O)CSc2ccc(C(F)(F)F)cc2[N+](=O)[O-])c1	0.7%	-0.9%
CNc1ncc(C(=O)c2ccc(Cl)c(Cl)c2)s1	-11.5%	-8.9%
Cc1ccc2nc(N3C(=O)C(O)=C(C(=O)c4cc5ccccc5o4)C3c3cccs3)sc2c1 (stereo not drawn)	9.2%	15.8µM*
O=S(=O)(Nc1nc2ccccc2nc1N1CCc2ccccc2C1)c1ccc(Cl)cc1	-76.0%	-4.6%
CCc1ccc(S(=O)(=O)c2cn(CC(=O)Nc3cccc(C)c3)c3ccc(Cl)cc3c2=O)cc1	-4.4%	-2.4%
CC[C@H]1CN(C)[C@H]2Cc3c([nH]c4ccccc34)C(=O)C[C@H]1[C@H]2C(=O)OC	-2.6%	-0.3%
O=C(CNC(=O)c1ccc(Cl)cc1Cl)OCc1nc2ccccc2s1	3.98µM*	7.94µM*
COc1ccc(OC)c(NC(=O)C(=O)N/N=C/c2ccccc2[N+](=O)[O-])c1	-20.0%	1.3%
C[N+]1(C)CC[C@@H](OC(=O)[C@@](O)(c2ccccc2)C2CCCC2)C1	-7.5%	-0.9%
CN1CCC(N(C)C(=O)CCc2nc3ccccc3c(=O)[nH]2)CC1	-6.5%	7.3%
CCN1CCc2c(sc(N)c2C#N)C1	-5.4%	-2.8%
CCn1c2ccccc2c2cc(NC(=O)c3ccc(Br)o3)ccc21	106.9%	12.6µM*
CCCn1c(CN2CCN(c3ccc(OC)cc3)CC2)nc2c1c(=O)[nH]c(=O)n2C	6.0%	-0.3%
CCOc1ccc2nc(N(Cc3cccnc3)C(=O)c3ccc4c(c3)OCCO4)sc2c1	-4.9%	3.6%
CCOC(=O)c1cc(-c2ccccc2)sc1NC(=O)CSc1nncs1	28.7%	-10.3%
CCOC(=O)C1(C)C=C(Nc2ccc(O)cc2)C(=O)N1c1ccc(O)cc1 (stereo not drawn)	-8.8%	-7.1%
O=C(Cn1ncc2c3ccccc3n(Cc3ccccc3)c2c1=O)NCCCN1CCCCC1	7.1%	-4.2%
Cc1nn(Cc2ccc(Cl)c(Cl)c2)c(C)c1NC(=O)c1sc2ccccc2c1Cl	15.8µM*	6.2%
O=C(O)CCC/C=C\C[C@H]1C(=O)C[C@@H](O)[C@@H]1/C=C/[C@@H](O)CCc1ccccc1	-2.7%	5.5%
O=C1CCCN1CCCn1cnc2c([nH]c3ccc(F)cc32)c1=O	3.3%	-3.9%
Cc1cccc(-n2c3nc(=O)n(C)c(=O)c-3cc3c(C)nn(-c4ccccc4)c32)c1C	-1.9%	-1.1%
CCN(CC)C[C@@H](O)c1ccc2ccc3ccccc3c2c1	2.4%	4.8%
N#CC1=C(N)n2c(s/c(=C\c3cccs3)c2=O)=C(C#N)C1c1cccs1 (stereo not drawn)	25.1µM*	-24.5%
Cc1ccc(N(CC(O)Cn2c3ccccc3c3ccccc32)S(=O)(=O)c2ccc(F)cc2)cc1 (stereo not drawn)	8.2%	11.4%
CSc1nnc2c(n1)OC=Nc1ccccc1-2	-7.3%	-5.9%
SMILES	Cruzain noTriton	Cruzain inh Det
Cc1ccn2c(Nc3ccccc3)c(-c3c[nH]c4ccccc34)nc2c1	12.6µM*	-16.8%
CN1CCN(c2ccc(Cl)cc2NC(=O)c2ccc(S(=O)(=O)N(C)C)cc2)CC1	-0.8%	5.1%
O=C(NC(NC(=S)Nc1ccccc1)C(Cl)(Cl)Cl)c1cccc(Cl)c1 (stereo not drawn)	-9.1%	?
CCC(C)C(=O)Nc1nc(C)c(-c2csc(Nc3ccccc3OC)n2)s1 (stereo not drawn)	?	-2.3%
Cc1ccc(-c2csc(C3C(N)=NC(S)=C(C#N)C34CCCCC4)n2)cc1 (stereo not drawn)	15.8µM*	-9.3%
CC1CCN(c2ccc(/C=N\Nc3nncn3N)cc2[N+](=O)[O-])CC1	25.1µM*	-9.5%
CC(=O)c1cccc(NC(=O)C(OC(=O)c2cccc(S(=O)(=O)N(C)c3ccccc3)c2)c2ccccc2)c1 (stereo not drawn)	25.1µM*	-1.5%
O=C(NCCSCc1ccccc1Cl)C1CCN(S(=O)(=O)Cc2ccccc2)CC1	-12.7%	-4.1%
O=C(COC(=O)CNC(=O)c1cccc([N+](=O)[O-])c1)Nc1nc2ccccc2s1	?	-26.2%
COc1ccccc1[C@@H]1C(c2cccc(Cl)c2)=NN(c2ccc(Br)cc2)[C@H]1C(=O)N1CCOC1=O	8.91µM*	0.3%
Cc1nc(N2CCN(Cc3nc4ccccc4[nH]3)CC2)c2oc3ccccc3c2n1	?	-5.9%
Cc1ccc(OCCSCc2nc3ccccc3[nH]2)cc1	-9.1%	-19.6%
CC(c1ccccc1)N1CCn2c(nc3cc(NC(=O)c4cccs4)ccc32)C1 (stereo not drawn)	31.6µM*	-4.3%
COc1ccc(N(C)S(=O)(=O)c2cccc(C(=O)OC(C(=O)Nc3cc(C)cc(C)c3)c3ccccc3)c2)cc1 (stereo not drawn)	10µM*	2.8%
CN(C)CCC(C#N)(c1ccccc1)c1ccccc1	-0.4%	8.3%
